# IL-1B inflam inh: blocks inflammasome-driven IL-1 beta release; THP-1 LPS/ATP IL-1B secretion, AlphaLISA, 16 h; stronger effect = lower value; activity change, % at 57.5 µM; 360,000 compounds, 4.7% hits; AID 743279; in the data active = activity change below about -50%; inconclusive = mostly about -30% to -49%
#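 Secreted IL-1B measured by AlphaLISA bead assay after 16 h compound exposure of THP-1 cells; compounds (final up to 57.5 uM) added 1 h before LPS (250 ng/mL) and ATP (1.25 mM) stimulation; lower signal means less secretion.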
# DT40 TDP1 no CPT: qHTS for Inhibitors of human tyrosyl-DNA phosphodiesterase 1 (TDP1): qHTS in cells in absence of CPT | DT40 Tdp1-/- hTDP1 cells, no CPT, ATP luminescence, 48 h | Potency, µM (doses to about 46.2 µM), for inactives: at the top dose activity change, negative = growth inhibition, most hits filed as inhibitors | 420,000 compounds, 15% hits | AID 686978, 2013; also: potency is read from the fitted curve at half-maximal effect; nearly all actives have a fitted effect of over 55% in size
#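 Stably hTDP1-transfected Tdp1-null chicken DT40 cells were treated with library compounds minus camptothecin and grown for at least 48 hr at 37 °C, after which cellular ATP was quantified by luminescence.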
# HT1080 IDH1KD tx: toxicity to HT-1080 IDH1 knockdown cells (counter line) | HT-1080 IDH1 knockdown viability, ATP luminescence, 48 h | 360,000 compounds, 2% hits | Potency, µM (titrated, usually from 46.1 µM), inactives show top-dose activity, negative = toxicity, most hits filed as cytotoxic;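 also: potency is read from the fitted curve at half-maximal effect; 0% = DMSO wells and -100% = cell-free medium wells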
#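 Luminescent ATP read-out (CellTiter-Glo, 10 min at room temperature) after 48 h compound exposure at 37 °C gave viability of IDH1-knockdown HT-1080 cells. Activity was normalised to DMSO and cell-free wells, then fitted as concentration-response curves.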
# DT40 TDP1 CPT: DT40-hTDP1 cell growth loss with CPT | AID 686979 | chicken DT40 Tdp1-/-;hTDP1 cells + 20 nM CPT, ATP luminescence, 48 h | Potency, µM (highest dose often 46.2 µM), inactives show top-dose activity change, negative = growth inhibition, usual class: inhibitors | 420,000 compounds, 12% hits; also: potency is read from the fitted curve at half-maximal effect; nearly all actives have a fitted effect of over 55% in size
#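 Chicken DT40 Tdp1-/- cells complemented with human TDP1, 400 cells/well, exposed to compounds plus 20 nM camptothecin for at least 48 h at 37 C; viability read as ATP content by CellTiter-Glo luminescence.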
# HT1080NT lethal: kills 2HG-producing HT-1080-NT fibrosarcoma cells. HT-1080-NT fibrosarcoma viability, CellTiter-Glo ATP luminescence, 48 h. Potency, µM (titrated, usually from 46.1 µM), for inactives: top-dose activity, negative = less viability, hits mostly cytotoxic. 360,000 compounds, 1.6% hits. AID 686970;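 also: NT is the 2HG producing partner of a matched IDH1 knockdown line; potency is read from the fitted curve at half-maximal effect; 0% = DMSO-treated cells and -100% = media-only wells without cells; nearly all actives have a fitted effect of over 55% in size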
#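 Viability of the 2HG-overproducing fibrosarcoma line after 48 hours of compound exposure at 37 degrees C was determined by luminescence with CellTiter-Glo, and concentration-effect curves were then fitted and categorized.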
# * = called active by the depositor; ? = inconclusive; nt = not tested or not shown; [ ] = remark or other dose. In the library only some 19% were active in any assay of this set; here they are far more common. Unless noted, calls follow the shape of the dose curve; as a rule, active = well fitted curve in the direction sought with a large enough effect; inconclusive = small, poorly fitted or top-dose-only effect, or another doubt; inactive = no such curve, though single readings can be large; an effect the other way counts as inactive or inconclusive. Unless noted, % is scaled to controls: 0 for no effect and ±100 for the full control effect.
SMILES,IL-1B inflam inh,DT40 TDP1 no CPT,HT1080 IDH1KD tx,DT40 TDP1 CPT,HT1080NT lethal
CC(C)c1ccc(NC(=O)CCCN2C(=O)NC(C)(C)C2=O)cc1,29,15%,11%,-4%,10%
CC1CCCCN1C(=O)CSc1nnc(-c2ccco2)o1 (centres undefined),-13,-17%,-4%,-7%,16%
O=C(NCc1ccc(F)c(F)c1)C1Cc2c(-c3ccc4c(c3)OCO4)ccnc2O1 (centres undefined),0,2.9µM*,?,2.3µM*,?
Cc1nc2cnc(N(C)C)nc2n(Cc2ccc(F)cc2)c1=O,nt,-15%,nt,1%,nt
Cc1ccc(CNC(=S)Nc2ccc3c(c2)c(=O)n(C)n3Cc2cccc(C(F)(F)F)c2)cc1,-18,15µM*,?,26µM*,?
COc1ccc(/C(C)=N/NC(=S)Nc2cc(C)ccc2C)cc1,13,23µM*,-6%,23µM*,-10%
COc1cc(C2C3=C(CCCC3=O)Nc3ccc4ncccc4c32)ccc1O (centres undefined),11,6.5µM*,6.5µM*,6.5µM*,?
CCN(CC)c1nc2c(c(=O)[nH]c(=O)n2C)n1CCOc1ccccc1,24,-25%,-2%,?,-5%
Oc1ccc(C23CC4CC(CC(C4)C2)C3)cc1O,?,?,-14%,?,-2%
Cc1ccc(-c2ocnc2C(=O)Nc2ccccc2NC(=O)c2ccccn2)cc1,?,?,?,21µM*,?
CCn1cc(C(=O)NC2CCCCC2C)c(=O)c2ccc(C)nc21 (centres undefined),-21,11µM*,15%,?,8%
CC1Cc2ccccc2N1CC(=O)NC(=O)NC1CCCCC1 (centres undefined),35,-17%,-3%,18µM*,6%
CC(C)C(=O)N1CCCC1(C)C(=O)NCc1ccc(Cl)cc1 (centres undefined),12,9%,?,-19%,9%
Cc1ccccc1NC(=O)C(C)Sc1nnc(CN2CCCC2)n1Cc1ccccc1 (centres undefined),-22,16µM*,-2%,?,0%
CCOC(=O)c1cc(-c2ccccc2)sc1NC(=O)c1ccc(OC)cc1,-14,?,11%,7.3µM*,16%
Cc1cccc(C(=O)N2CCC(=O)N(C(COCc3ccccc3)Cc3ccccc3)CC2)c1 (centres undefined),-24,26µM*,-9%,?,-13%
Cc1cc(Cl)ccc1C(O)c1ncc(-c2ccc(Cl)cc2)[nH]1 (centres undefined),-10,?,?,13µM*,?
COc1cc(C2Nc3ccccc3-c3nnc(SCc4ccc(C)cc4)nc3O2)cc(OC)c1O (centres undefined),nt,?,nt,-30%,nt
CN(C)S(=O)(=O)c1ccc(NC(=O)/C=C/c2ccccc2Cl)cc1,-27,23µM*,-27%,?,-12%
O=S(=O)(c1ccccc1)c1cc(O)ccc1O,0,7.3µM*,0%,3.3µM*,-1%
O=C(CSc1nnc2n(C3CCCC3)c(=O)c3ccccc3n12)N1CCCCCC1,-10,23µM*,-24%,21µM*,-20%
Cn1nc(C(F)(F)F)c(C#N)c1N1CCN(c2cccc(C(F)(F)F)c2)CC1,-6,?,6%,?,18%
O=[N+]([O-])c1cc(C(F)(F)F)ccc1NCCOc1ccccc1,-78*,-20%,-2%,-12%,-4%
CCCc1nc(SC)[nH]c(=O)c1C,2,-7%,-4%,-14%,-4%
Cc1ccc(-n2c3c(cc(C(=O)Nc4cccc(Cl)c4)c2=O)C(=O)CC(C)(C)C3)cc1,nt,-5%,nt,-9%,nt
SMILES,IL-1B inflam inh,DT40 TDP1 no CPT,HT1080 IDH1KD tx,DT40 TDP1 CPT,HT1080NT lethal
CCOc1ccc(-c2ccc(/C=C3/C(=N)N4C=CSC4=NC3=O)o2)c([N+](=O)[O-])c1,7,?,-3%,21µM*,2%
COc1cccc(C(=O)NCCNC(=O)c2ccc(C)nc2)c1,24,-2%,4%,3%,9%
COc1cccc(CNC(=O)CCC2CCCN(C/C=C/c3ccccc3OC)C2)c1 (centres undefined),?,23µM*,-22%,?,-14%
Cc1ncc(-c2ccc(F)cc2)c(C2CCCN(Cc3cccc(O)c3)C2)n1 (centres undefined),nt,21µM*,nt,?,nt
O=C(Nc1ccccc1F)Nc1cccc2ccc(O)cc12,-9,16µM*,2%,16µM*,6%
CCCn1c(C(O)c2ccc(C)cc2)nc2ccccc21 (centres undefined),2,?,0%,?,3%
Cc1ccc2nc(-c3c[nH]c4ccccc34)c(Nc3ccc(F)cc3)n2c1,nt,18µM*,nt,15µM*,nt
OC(CCCN1CCCCC1)(c1ccccc1)c1ccc(C(F)(F)F)cc1 (centres undefined),-22,18µM*,?,?,?
COc1ccc(NC(=O)C(C)n2nnc3sc(-c4ccccc4)cc3c2=O)cc1Cl (centres undefined),nt,6.5µM*,nt,13µM*,nt
CC(C)NC(=O)C1(C)CCCN1C(=O)c1ccccc1Br (centres undefined),50,1%,19%,-2%,?
CCCCN1CC[C@H]2C=CC[C@@H](C(=O)NCCc3ccccc3)[C@H]2C1=O,-4,?,3%,-13%,10%
O=C(CCn1cncn1)N1CCCC(N2CCN(c3cccc(C(F)(F)F)c3)CC2)C1 (centres undefined),7,-20%,1%,-3%,4%
COCCNC(=O)CSc1ccc(C)cc1,2,15%,3%,4%,7%
O=C(O)Cc1ccc(NS(=O)(=O)c2ccc3c(c2)OCCO3)cc1,15,-2%,11%,2%,11%
O=C(NCc1ccc2c(c1)OCO2)c1ccc2c(c1)N(Cc1c(F)cccc1Cl)C(=O)CS2,4,23µM*,-11%,?,-8%
CCC(C)NC(=O)CSc1nnc(-c2cc(OC)c(OC)c(OC)c2)c(-c2cc(OC)c(OC)c(OC)c2)n1 (centres undefined),14,17%,7%,-13%,5%
CCc1nc2ccc(C(=O)Nc3ccc(OC)c(OC)c3)cn2c1N(CC)CCOC,-16,?,7%,?,12%

# Source: PubChem BioAssay (National Center for Advancing Translational Sciences (NCATS))
